The source of these data is PubChem BioAssay (NCI).

Structures are written as SMILES. About 79,000 compounds went through this panel and 15% of them were active in at least one assay; those are over-represented in the sample as a whole. A number with no mark means an inactive call. The source made the active and inactive calls. No stated cut-off is given here; in the data, active means growth inhibition above about 70%; inactive means the rest.

A short description of the assay: NCI Yeast Anticancer Drug Screen. Data for the CLN2oe strain (AID 163).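 Further: 0% = growth of vehicle-only control cultures.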 The settings on record: S. cerevisiae CLN2oe strain, hits give high values. As to the method:
Growth inhibition of yeast strains with defined genetic alterations is measured as a screen for potential anti-cancer activity. Selected strains with alterations in DNA damage repair or cell cycle control were exposed to compounds and growth inhibition was measured relative to vehicle treated controls. The strain used in this assay is CLN2oe

In the case of `c1ccc(-c2cc(C3CO3)c3ccccc3n2)cc1` (stereo not given), the growth inhibition by setting is: (at 1.2 µM) -7%; (at 3.7 µM) -11%; (at 11.0 µM) -11%; (at 33.0 µM) 4%; (at 100.0 µM) 97% (active).

On to `COc1ccc(/C=C2\SC(=S)N(/C=C3\C(=O)N(c4ccccc4)N=C3C)C2=O)cc1OC`, for which the growth inhibition is -18% (at 1.2 µM); -9% (at 3.7 µM); 3% (at 11.0 µM); 58% (at 33.0 µM); 71% (active) (at 100.0 µM).

In the case of `CCC(OC(C)=O)C1CC(C(C)C)CCC1C` (stereo not given), the growth inhibition (at 1.2 µM) is -4%; the growth inhibition (at 3.7 µM) is -5%; the growth inhibition (at 11.0 µM) was 2%; the growth inhibition (at 33.0 µM) was 0%; the growth inhibition (at 100.0 µM) is 5%.

`CCOc1ccc(N)c(S)c1`: the growth inhibition (at 1.2 µM) was 0%; the growth inhibition (at 3.7 µM) is -6%; the growth inhibition (at 11.0 µM) is -4%; the growth inhibition (at 33.0 µM) was 4%; the growth inhibition (at 100.0 µM) was 91% (active).

With `O=C(/N=N/C(=O)Oc1ccccc1)Oc1ccccc1`, the growth inhibition (at 1.2 µM) is 9%; the growth inhibition (at 3.7 µM) is 22%; the growth inhibition (at 11.0 µM) is 16%; the growth inhibition (at 33.0 µM) is 40%; the growth inhibition (at 100.0 µM) was 40%.

`COC(=O)c1ccccc1N=NNc1cccc(SC)c1`: the growth inhibition runs as follows: (at 1.2 µM) -17%; (at 3.7 µM) 12%; (at 11.0 µM) -9%; (at 33.0 µM) 93% (active); (at 100.0 µM) 85% (active).

Regarding `CC(C)(Br)C(=O)/C=C/c1ccccc1`, the growth inhibition is, setting by setting: (at 1.2 µM) -4%; (at 3.7 µM) -3%; (at 11.0 µM) -5%; (at 33.0 µM) 4%; (at 100.0 µM) 19%.

Turning to `COc1ccc2nc3cccc([N+](=O)[O-])c3c(NCCCCCC(=O)O)c2c1`, the growth inhibition is, setting by setting: (at 1.2 µM) 2%; (at 3.7 µM) 50%; (at 11.0 µM) 91% (active); (at 33.0 µM) 97% (active); (at 100.0 µM) 98% (active).
